Shown is part of a subset that was picked to be rich in hits.
nsP2pro primary = CHIKV nsP2 protease inhibition, primary qHTS; FRET peptide cleavage, nsP2pro, fluorescence 1 h; Potency, µM (top dose mostly 24.9 µM), without a hit: at the top dose activity change, negative = inhibition, hits mostly inhibitors; 31,000 tested, 1.1% active; AID 1964107; further: nearly all actives have a fitted effect of over 60% in size
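FRET cleavage of 2.5 uM peptide 2 by 150 nM CHIKV protease domain at pH 8.0 (Tris, Tween 20). Compounds at 7 concentrations (up to 25 uM) preincubated 15 min. Fluorescence read after 1 h at room temperature.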
CHIKV nsP2 cell = inhibits CHIKV nsP2 protease in cells | shares compounds with nsP2pro primary | Potency, µM (series often up to 51.1 µM), for inactives: at the top dose activity change, negative = inhibition, most hits filed as inhibitors | AID 1964100 | 450 tested, 10% active | cell-based CHIKV nsP2 protease reporter assay; further: nearly all actives have a fitted effect of over 70% in size
CHIKV NSP2 FL = inhibits full-length CHIKV NSP2 enzyme | 410 tested, 39% active | Full-length CHIKV NSP2 protease enzymatic counterscreen | Potency, µM (titrated, usually from 50.7 µM), inactives show at the top dose activity change, negative = inhibition, usual class: inhibitors | AID 1964101 | shares compounds with nsP2pro primary; further: nearly all actives have a fitted effect of over 65% in size
Furin counter = human furin inhibition, counterscreen for nsP2pro inhibitors; Recombinant human furin enzymatic counterscreen, fluorogenic substrate; 410 tested, 6% active; AID 1964102; shares compounds with nsP2pro primary; Potency, µM (series often up to 50.6 µM), for inactives: top-dose activity change, negative = inhibition, most hits filed as inhibitors
NS23 peptide cs = nsP2pro inhibition on native NS2/3 peptide substrate | shares compounds with nsP2pro primary | Purified CHIKV nsP2 protease, endogenous NS2/3 peptide cleavage | Potency, µM (highest dose often 51 µM), for the others: at the top dose activity change, negative = inhibition, hits mostly inhibitors | 410 tested, 34% active; further: nearly all actives have a fitted effect of over 55% in size
Papain cs = inhibits papain in a CHIKV nsP2 protease selectivity counterscreen; shares compounds with nsP2pro primary; purified papain protease activity, enzymatic inhibition; Potency, µM (top dose mostly 51 µM), for inactives: at the highest dose activity change, negative = inhibition, usual class: inhibitors; 410 tested, 5% active
Target sequence (P00784 whole entry, looked up): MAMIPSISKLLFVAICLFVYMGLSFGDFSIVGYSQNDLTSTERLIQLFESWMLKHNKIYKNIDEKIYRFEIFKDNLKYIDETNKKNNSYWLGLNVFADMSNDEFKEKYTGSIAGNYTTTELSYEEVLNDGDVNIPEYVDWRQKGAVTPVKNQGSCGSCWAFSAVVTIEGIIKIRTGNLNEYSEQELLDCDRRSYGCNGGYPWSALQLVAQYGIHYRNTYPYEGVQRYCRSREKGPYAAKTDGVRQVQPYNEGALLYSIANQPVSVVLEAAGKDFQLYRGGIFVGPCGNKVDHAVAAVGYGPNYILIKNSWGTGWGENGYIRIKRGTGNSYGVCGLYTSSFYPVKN
nsP2pro confirm = CHIKV nsP2 protease inhibition, confirmatory qHTS; 410 tested, 43% active; AID 1964105; Potency, µM (doses to about 25.5 µM), without a hit: top-dose activity change, negative = inhibition, most hits filed as inhibitors; shares compounds with nsP2pro primary; CHIKV nsP2 protease enzymatic activity, qHTS; further: nearly all actives have a fitted effect of over 75% in size
HCV NS3 4A cs = inhibits HCV NS3/4A protease in an nsP2pro selectivity counterscreen | shares compounds with nsP2pro primary | 410 tested, 20% active | HCV NS3/4A protease biochemical counterscreen | Potency, µM (series often up to 50.9 µM), hits mostly inhibitors; further: nearly all actives have a fitted effect of over 55% in size
* = called active by the depositor; ! = not confirmed by another sample; [ ] = another dose, or the depositor's remark. The call rests on the fitted dose curve. On the % scale 0 is the no-effect control and ±100 the full control effect; potency means the concentration at half of the fitted maximal effect.

O=C(c1ccc(Cl)nc1)N1CCC2(CC1)CCN(Cc1cccs1)c1ccccc1O2 was read as nsP2pro primary -2%.
`COc1cc(C(=O)O)cc(OC)c1O` gave nsP2pro primary inconclusive, CHIKV nsP2 cell -4%, CHIKV NSP2 FL inconclusive, Furin counter -2%, NS23 peptide cs inactive, Papain cs -6%, nsP2pro confirm 2% and HCV NS3 4A cs inactive.
Screening COC(=O)N[C@H](C(=O)N1CCC[C@H]1c1ncc(-c2ccc(-c3ccc(-c4cnc([C@@H]5CCCN5C(=O)[C@@H](NC(=O)OC)C(C)C)[nH]4)cc3)cc2)[nH]1)C(C)C returned nsP2pro primary inconclusive, CHIKV nsP2 cell -11%, CHIKV NSP2 FL inconclusive, Furin counter -8%, NS23 peptide cs -19%, Papain cs inactive, nsP2pro confirm inconclusive and HCV NS3 4A cs inactive.
`Cc1ccsc1CN(C)c1ncnc2ccc(-c3ccc(CO)o3)cc12` gave nsP2pro primary 10µM*, CHIKV nsP2 cell 26µM*, CHIKV NSP2 FL inconclusive, Furin counter -9%, NS23 peptide cs inconclusive, Papain cs -8%, nsP2pro confirm 3% and HCV NS3 4A cs 23µM*.
For O=C(NC1CCCCC1)OC[C@H]1C[C@@H]2CCN1C[C@@H]2c1cc(C2CCCC2)nc(-c2ccncc2)n1 the results were nsP2pro primary 7.9µM*, CHIKV nsP2 cell -50%, CHIKV NSP2 FL inconclusive, Furin counter inconclusive, NS23 peptide cs inconclusive, Papain cs -5%, nsP2pro confirm 9µM* and HCV NS3 4A cs 15µM*.
Screening O=C(c1ccc(-c2ccco2)cc1)N1CCOC(c2ccccc2)C1 (centres undefined) returned nsP2pro primary 7.9µM*, CHIKV nsP2 cell inconclusive, CHIKV NSP2 FL 10µM*, Furin counter -3%, NS23 peptide cs inconclusive, Papain cs -13%, nsP2pro confirm 9µM* and HCV NS3 4A cs inactive.
For COC(=O)c1ccc(COCC2=CC(C)(C)Oc3ccc(OC)cc32)cc1 the results were nsP2pro primary inactive.
`CC(C)(O/N=C(\C(=O)N[C@@H]1C(=O)N2C(C(=O)[O-])=C(C[N+]3(CCNC(=O)c4ccc(O)c(O)c4Cl)CCCC3)CS[C@H]12)c1csc(N)n1)C(=O)O` gave nsP2pro primary -28%.
For CS(=O)(=O)N(C1CCOCC1)C1CN(C(=O)c2ccccn2)C1 the results were nsP2pro primary 4%.
C=C/C=C/C[C@@H](C)[C@@H](O)[C@H]1C(=O)N[C@@H](CC)C(=O)N(C)CC(=O)N(C)[C@@H](CC(C)C)C(=O)N[C@@H](C(C)C)C(=O)N(C)[C@@H](CC(C)C)C(=O)N[C@@H](C)C(=O)N[C@H](C)C(=O)N(C)[C@@H](CC(C)C)C(=O)N(C)[C@@H](CC(C)C)C(=O)N(C)[C@@H](C(C)C)C(=O)N1C was read as nsP2pro primary 0%.
Screening Cc1cc(C)nc(NC(=S)N2CCN(c3ccc4c(c3)OCO4)CC2)c1 returned nsP2pro primary 4%.
O=C1Nc2ccccc2CN(CC2CC2)C12CCNC2 (centres undefined) was read as nsP2pro primary -7%[39.2 µM].
For Cc1cnc(-c2ccccc2C(C)C)nc1N(C)Cc1ccc(-c2cccnc2)cc1 the results were nsP2pro primary inactive.
`CN1CCCCCCN(C(=O)c2ccc3ccccc3n2)[C@H]2CCC[C@H]2C1=O` gave nsP2pro primary 3%.
`O=C(O)c1cccc(-c2noc(-c3ccc(C(F)(F)F)cc3)n2)c1` gave nsP2pro primary -2%.
COc1ccccc1CNc1nc2c(S(=O)(=O)c3ccc(C)c(C)c3)nnn2c2ccc(Cl)cc12 was read as nsP2pro primary -11%.
Screening CO[C@H]1/C=C\O[C@@]2(C)Oc3c(C)c(O)c4c(O)c(c(/C=N/N5CCN(C6CCCC6)CC5)c(O)c4c3C2=O)NC(=O)/C(C)=C\C=C/[C@H](C)[C@H](O)[C@@H](C)[C@@H](O)[C@@H](C)[C@H](OC(C)=O)[C@@H]1C returned nsP2pro primary 6%.
Screening Cc1ccccc1C1=CCN(C)CC1 returned nsP2pro primary -4%.
Screening COc1ccc(Br)c(C(=O)Nc2cc3c(cc2N2CCCC2)n(C)c(=O)c(=O)n3C)c1 returned nsP2pro primary -33%.
`CN(C)C(=O)N1CCN(c2ccc(Cl)nn2)C(=O)C1` gave nsP2pro primary -20%[39.2 µM].
Screening CCOC(=O)C(Cc1ccccc1)NC(=O)Cn1nnc(-c2ccc(C)cc2)n1 (centres undefined) returned nsP2pro primary -20%.
Screening CN(CCCNC(=O)C1(CCO)CC12CCOCC2)C1CCCCC1 (centres undefined) returned nsP2pro primary 1%.
CC(=O)c1ccc(N2CCN(c3ccc(NC(=O)c4cccs4)cc3C(=O)O)CC2)cc1 was read as nsP2pro primary -28%.
`CN(CCNC(=O)C1CCCCC(=O)N1Cc1ccccc1)C1CCCCC1` (centres undefined) gave nsP2pro primary -5%.
O=C(COc1ccccc1CNc1ccccc1)Nc1ccc(F)cc1 was read as nsP2pro primary -49%.
O=C(NC1CCCc2c1cnn2-c1ccc(F)cc1F)c1ccncc1 (centres undefined) was read as nsP2pro primary -10%.

Compound activity from PubChem BioAssay.
